The text below walks through data of PubChem BioAssay AID1159580 (chemical genetic matrix, 2015).

A short description of this assay: chemical genetic growth profiling, strain panel (AID 1159580).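 Also: tested at 20 µM; growth read once vehicle control cultures reached saturation at 30 °C; 1 = growth at the plate median or of vehicle wells; lower values mean less growth of the strain.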 Conditions: growth OD.
Setting [1] is: S. cerevisiae deletion strains, locus YAL040C, strain CLN3, stronger effect = lower value.
Where [2] appears, read: S. cerevisiae deletion strains, locus YCL061C, strain MRC1 (second series), stronger effect = lower value.
[3] abbreviates: S. cerevisiae deletion strains, locus YER002W, strain NOP16, stronger effect = lower value.
The mark [4] stands for this setting: S. cerevisiae deletion strains, locus YMR263W, strain SAP30, stronger effect = lower value.
Setting [5] is: S. cerevisiae deletion strains, locus YNL153C, strain GIM3, stronger effect = lower value.
[6] abbreviates: S. cerevisiae deletion strains, locus YNL175C, strain NOP13, stronger effect = lower value.
Setting [7] is: S. cerevisiae deletion strains, locus YNL197C, strain WHI3, stronger effect = lower value.
Where [8] appears, read: S. cerevisiae deletion strains, locus YNL224C, strain SQS1, stronger effect = lower value.
The mark [9] stands for this setting: S. cerevisiae deletion strains, locus YNL322C, strain KRE1, stronger effect = lower value.
Setting [10] is: S. cerevisiae deletion strains, locus YOR083W, strain WHI5 (second series), stronger effect = lower value.
Where [11] appears, read: S. cerevisiae deletion strains, locus YDR150W, strain NUM1, stronger effect = lower value.
The mark [12] stands for this setting: S. cerevisiae deletion strains, locus YGR078C, strain PAC10, stronger effect = lower value.
[13] abbreviates: S. cerevisiae deletion strains, locus YJR075W, strain HOC1, stronger effect = lower value.
[14] abbreviates: S. cerevisiae deletion strains, locus YPL241C, strain CIN2, stronger effect = lower value.

Structures are written as SMILES. About 2,000 (36%) of roughly 5,500 compounds were called active. Roughly 18% stayed inconclusive and do not appear here. This is one part of the list. Values without a mark were called inactive. Rule as the data show it: active = normalized growth mostly below about 0.91 (no sharp cut-off); inconclusive = no clear call, values can overlap the other calls; inactive = mostly above about 0.92.

As for `Cc1[nH]c2ccc(O)cc2c1CCN`, the normalized growth runs as follows: under setting [1], 1; under setting [2], 1.01; (S. cerevisiae deletion strains, locus YDR363W, strain ESC2, stronger effect = lower value) 1.05; under setting [3], 1; under setting [4], 1.01; under setting [5], 1.03. The normalized growth was 1.01 under setting [6]; 0.987 under setting [7]; 0.996 under setting [8]; 1.02 under setting [9]; 0.999 under setting [10].
Regarding `CCc1cccc(N(C)C(N)=Nc2cccc3ccccc23)c1`, the normalized growth reads like this: under setting [1], 0.98; under setting [2], 0.989; under setting [11], 0.998; under setting [3], 1.03; under setting [12], 0.97; under setting [13], 0.983. The normalized growth by setting is: under setting [6], 1.03; under setting [7], 1; under setting [8], 0.993; under setting [10], 0.931; under setting [14], 0.989.
Take `N/C(Cc1cccc2ccccc12)=N/O`: the normalized growth runs as follows: (S. cerevisiae deletion strains, locus YAL013W, strain DEP1, stronger effect = lower value) 1; (S. cerevisiae deletion strains, locus YBR229C, strain ROT2, stronger effect = lower value) 1.02; (S. cerevisiae deletion strains, locus YDL101C, strain DUN1, stronger effect = lower value) 1.01; under setting [11], 0.986; (S. cerevisiae deletion strains, locus YEL061C, strain CIN8, stronger effect = lower value) 1.02; under setting [12], 1.01. Moreover, the normalized growth (S. cerevisiae deletion strains, locus YHR030C, strain SLT2, stronger effect = lower value) was 1.02; the normalized growth (S. cerevisiae deletion strains, locus YHR087W, strain rtc3, stronger effect = lower value) was 1.02; the normalized growth (S. cerevisiae deletion strains, locus YJL187C, strain SWE1, stronger effect = lower value) was 1.02; the normalized growth (S. cerevisiae deletion strains, locus YJR043C, strain POL32, stronger effect = lower value) is 1.02; the normalized growth under setting [13] was 1.05; the normalized growth (S. cerevisiae deletion strains, locus YKL190W, strain CNB1, stronger effect = lower value) was 1.02. Further, the normalized growth was 1.06 (S. cerevisiae deletion strains, locus YLR039C, strain RIC1, stronger effect = lower value); 1.01 (S. cerevisiae deletion strains, locus YLR058C, strain SHM2 (second series), stronger effect = lower value); 1.14 (S. cerevisiae deletion strains, locus YLR085C, strain ARP6, stronger effect = lower value); 1.02 (S. cerevisiae deletion strains, locus YLR262C, strain YPT6, stronger effect = lower value); 1.01 (S. cerevisiae deletion strains, locus YML094W, strain GIM5, stronger effect = lower value); 1.03 (S. cerevisiae deletion strains, locus YMR219W, strain ESC1, stronger effect = lower value). For the same molecule, the normalized growth reads like this: under setting [4], 1.04; (S. cerevisiae deletion strains, locus YMR307W, strain GAS1, stronger effect = lower value) 1.17; under setting [5], 0.997; (S. cerevisiae deletion strains, locus YNL298W, strain CLA4 (second series), stronger effect = lower value) 1.02; under setting [9], 1; (S. cerevisiae deletion strains, locus YNR030W, strain Alg12, stronger effect = lower value) 1. Further, the normalized growth (S. cerevisiae deletion strains, locus YOL006C, strain TOP1, stronger effect = lower value) is 1.05; the normalized growth (S. cerevisiae deletion strains, locus YPL055C, strain LGE1, stronger effect = lower value) was 0.897; the normalized growth under setting [14] was 1.22 [resistant] (active); the normalized growth (S. cerevisiae deletion strains, locus YPR135W, strain CTF4, stronger effect = lower value) is 0.945; the normalized growth (S. cerevisiae strains, strain wild type, stronger effect = lower value) was 1.02.
